# Bioassay records from PubChem.
# M1 PAM parental: M1 PAM counterscreen hit in parental CHO-K1 cells. ATP EC20, Fluo-8 calcium fluorescence; 0% at ATP EC20, 100% at ATP max. hit rate 0.02% among 360,000. activation, % at 3 µM. AID 602247;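 active means activation above the run cutoff, the mean activation of all test compounds plus 3 SD, cut at about 40% in these data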;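 further: peak over basal fluorescence ratio in a 140 s read after ATP addition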
# CHO-K1 Ca antag: counter-screen for M1 antagonists: effect in parental CHO-K1 cells; hit rate 0.6% among 360,000; inhibition, % at 3 µM; AID 602250; ATP-induced calcium, Fluo-8 fluorescence;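 active means inhibition above a per-plate cutoff, the plate's mean sample inhibition plus 3 SD, cut at about 24% in these data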;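 further: 0% = DMSO plus EC80 ATP and 100% = DMSO alone without ATP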
# CHRM1 PAM: positive allosteric modulators of human M1 muscarinic receptor | P11229 | activation, % at 3 µM | hit rate 0.088% among 360,000 | AID 588819 | CHO-K1 hM1, Fluo-8 calcium fluorescence, ACh EC20; 0% = ACh EC20, 100% = maximal ACh; in the data active means activation above about 19%, passing the limit was not always enough
# Target sequence (P11229 whole entry, looked up): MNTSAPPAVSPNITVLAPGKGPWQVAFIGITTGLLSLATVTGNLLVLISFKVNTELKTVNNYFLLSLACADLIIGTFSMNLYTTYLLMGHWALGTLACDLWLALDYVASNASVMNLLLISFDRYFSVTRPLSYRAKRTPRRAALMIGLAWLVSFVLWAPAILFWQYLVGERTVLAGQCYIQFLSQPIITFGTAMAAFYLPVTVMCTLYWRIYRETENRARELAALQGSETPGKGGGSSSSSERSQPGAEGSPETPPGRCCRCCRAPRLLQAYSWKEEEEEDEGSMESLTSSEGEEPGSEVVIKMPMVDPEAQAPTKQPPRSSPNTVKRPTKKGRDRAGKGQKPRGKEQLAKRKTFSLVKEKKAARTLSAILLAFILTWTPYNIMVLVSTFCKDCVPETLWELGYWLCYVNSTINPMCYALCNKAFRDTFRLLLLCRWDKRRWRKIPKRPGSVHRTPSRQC
# CHO-K1 Ca ag: M1 agonist counterscreen hit in parental CHO-K1 cells; Fluo-8 calcium fluorescence; scaled to maximal ATP response, vehicle zero; activation, % at 3 µM; hit rate 0.48% among 360,000; in the data active means activation above about 15%;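 further: untransfected CHO-K1 host cells lacking M1 receptor as counterscreen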
# CHRM1 agonist: human M1 muscarinic receptor agonism; activation, % at 3 µM; P11229; CHO-K1 hM1, Fluo-8 calcium fluorescence, agonist mode; 0% DMSO, 100% acetylcholine EC100; AID 588814; hit rate 0.33% among 360,000;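 active means activation above the run's mean compound activation plus 3 SD, cut at about 16% in these data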;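 further: peak over basal fluorescence ratio within a 140 s kinetic read after compound addition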
# M1 antag: blocks human M1 muscarinic receptor | CHO-K1 hM1, Fluo-8 calcium fluorescence, ACh EC80 antagonist | inhibition, % at 3 µM | P11229 | hit rate 1.3% among 360,000;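 active means percent inhibition above its own plate's cutoff, namely the mean of that plate's compound wells plus 3 SD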;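 further: peak over basal fluorescence ratio during 140 s after agonist addition; 0% = ACh EC80 plus DMSO and 100% = DMSO alone without agonist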
# * marks the source's active call; other numbers are inactive results; . = not tested or not shown. Most compounds without a hit are left out; they make up all but 2.4% or so of the library.
SMILES,M1 PAM parental,CHO-K1 Ca antag,CHRM1 PAM,CHO-K1 Ca ag,CHRM1 agonist,M1 antag
Cc1ccc(CN(C(=O)CNC(=O)c2cccs2)C(C(=O)NCC2CCCO2)c2ccccc2)cc1 (stereo not given),3,-3,-27,7,-1,43*
COc1ccc(C2C(C(C)=O)=C(O)C(=O)N2c2ccc(F)cc2)cc1 (stereo not given),-9,6,8,0,2,3
CC(C)(C)N(Cc1ccccc1)C(=O)c1ccc(Cl)cc1[N+](=O)[O-],-13,16,-29,2,-10,39*
CCC(=O)N1CCc2cc(S(=O)(=O)CCC(=O)NCc3cccc(OC)c3)ccc21,2,-18,3,1,-4,51*
N#CC1=C(N)OC2=C(C(=O)CCC2)C1c1cc2c(cc1Br)OCO2 (stereo not given),-10,29*,-11,0,-8,30*
O=S(=O)(NCc1ccc(F)cc1)c1ccccc1Br,-1,-4,3,0,-6,2
COc1ccc(S(=O)(=O)c2cnc3ccc(OC)cc3c2N2CCC3(CC2)OCCO3)cc1,17,1,-19,6,-1,28*
CCN(CC)CCC#CC(O)(c1ccccc1)c1ccccc1,23,-8,-27,7,-11,99*
Cc1ccc(Nc2nnns2)cc1,9,0,5,0,-2,0
COc1ccc(N2CCN(C(=O)C3CC(=O)N(c4ccc(C)cc4)C3)CC2)cc1 (stereo not given),18,-18,3,0,-2,-6
COc1ccccc1CNC(=O)C(C)n1nc(C)n2c(cc3occc32)c1=O (stereo not given),-8,0,-3,0,-3,13
CN(CCOc1ccc(Cl)cc1)Cc1cccc(S(=O)(=O)N(C)C)c1,10,-8,-7,9,32*,16
COc1ccc(-c2c[n+](CC(=O)OC3CC(C)CCC3C(C)C)c3n2CCC3)cc1 (stereo not given),7,2,-22,1,-6,91*
CCCCOc1ccc(C(=O)N2CCCC2C(=O)O)cc1 (stereo not given),4,-4,3,0,-3,-4
N#Cc1ccccc1OCCCN1CCC(Cc2ccccc2)CC1,0,5,-28,2,-7,35*
CC(C)(C)c1ccc(OCC(=O)N2CCCCCC2)c(Br)c1,2,11,1,0,-4,-3
COc1ccc(NS(=O)(=O)c2cccc(C(=O)NCCCN3CCOCC3)c2)cc1,21,-8,1,1,1,-5
CCOC(=O)CCCCCCCCC(=O)Nc1ccc(-n2[nH]c(=O)cc2C)cc1,8,-19,-2,10,20*,-9
Cn1ccnc1C1CCCCN1C(=O)c1cc(COc2ccc(F)cc2Cl)on1 (stereo not given),4,-6,-32,2,-13,36*
CC(C)NC(=O)c1cc(C2CCCCN2S(=O)(=O)c2cccc3cccnc23)on1 (stereo not given),12,-6,2,0,-10,-10
Cc1cc(C)cc(CC(=O)N2CCC2(C)C(=O)NS(=O)(=O)Cc2ccccc2)c1 (stereo not given),1,7,-2,0,-2,-1
COc1ccc(C(C(=O)NC(C)(C)C)N(C(=O)CCC(=O)Nc2cc(C)on2)c2ccccc2F)cc1 (stereo not given),-6,0,9,0,-2,-16
CC1=CC(C)(C)N=C(Nc2ccc(C)cc2)S1,7,-20,-36,1,-10,58*
COc1ccc(C2/C=C\CN(C(=O)CC(C)(C)C)CC(=O)N2Cc2ccc(F)cc2)cc1 (stereo not given),17,-12,1,0,-2,7
CCc1cc(C(=O)OCC(=O)N2CCC(c3ccccc3)=N2)sc1C,11,-10,-22,1,-6,48*
SMILES,M1 PAM parental,CHO-K1 Ca antag,CHRM1 PAM,CHO-K1 Ca ag,CHRM1 agonist,M1 antag
COc1cc(C(=O)NCC(c2ccco2)N2CCCC2)ccc1OCc1ccc(Cl)cc1Cl (stereo not given),8,-16,-24,4,-6,49*
Cc1ccc(S(=O)(=O)NCCNc2ccc(Br)c(C)c2)cc1,3,-4,-13,5,-3,23
COc1ccccc1CN(Cc1nc2ccccc2c(=O)[nH]1)S(=O)(=O)c1ccc2ccccc2c1,-11,-2,-25,2,-7,43*
Cc1cc(C)nc(/N=C(\N)Nc2ccc(OCCC(C)C)cc2)n1,-12,52*,-30,33*,33*,84*
Brc1cc2c(cc1Br)OCCOCCOCCOCCO2,9,0,2,1,-7,-9
CN1C(=O)c2cccc3c(Cl)ccc(c23)C1=O,18,-20,-2,0,-4,-4
CC(=O)c1ccc(OCc2cc(C(=O)N3CCC(c4ccncc4)CC3)no2)cc1,-28,19,-11,15*,1,14
O[C@H]1CN(CC2CCCCC2)[C@@H](c2ccc(Cl)cc2)C[C@@H]1n1cc(C2CC2)nn1,10,-3,-15,0,-2,37*
Cc1onc(-c2ccccc2)c1C(=O)NC(=S)NNC(=O)c1ccc(O)cc1O,8,0,7,-1,-7,-23
CCOC(=O)C1CCCN(C(=S)Nc2ccc(S(=O)(=O)N3CCOCC3)cc2)C1 (stereo not given),6,-10,-30,1,63*,54*
Cc1ccc(NC(=S)NCc2ccc(Cl)cc2)c(OC(F)F)c1,-3,19,-21,6,-1,34*
COc1ccc(CCNC(=O)COC(=O)CNS(=O)(=O)c2ccc(SC)c([N+](=O)[O-])c2)cc1,11,-13,-3,5,-3,7
CCOC(=O)N1CCC(N2CCN(S(=O)(=O)c3ccc(C)cc3)CC2)CC1,15,-7,-2,1,24*,-7
Nc1ncnc2c1ncn2[C@@H]1O[C@H](C(=O)Nc2ccc(Oc3ccccc3)nc2)[C@@H](O)[C@H]1O,-3,14,-2,0,-4,-19
CCOC(=O)CNC(=O)CNC(=O)c1nn(-c2ccc(OC)c(OC)c2)c(=O)c2ccccc12,-1,-17,11,2,-1,-10
O=[N+]([O-])c1ccc(NC(=S)NCc2ccncc2)cc1,0,10,-10,8,2,3
CCN(CC)c1ccc(/C=C/C(=O)C2C(=O)C=C(C)OC2=O)cc1 (stereo not given),-20,44*,-37,50*,134*,56*
COc1ccc(Nc2nc(N)nc(CSC(=S)N3CCCCC3)n2)cc1,9,-2,9,1,-10,-13
Cc1ccc(S(=O)(=O)N2CCN(C)CC2)c2nsnc12,-14,-8,0,0,-12,0
